Most compounds without a hit are left out; they make up all but 4.1% or so of the library.
DAX1 inh-1 = DAX1 (NR0B1) inhibition, primary screen; HEK293T StAR-luciferase reporter, SF-1/DAX-1 repression relief; inhibition, % at 6.8 µM; AID 652010; actives 1.1% (n = 370,000);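 active = inhibition above the mean over all tested compounds plus 3 SD, cut at about 3.6% in these data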;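 also: higher inhibition means more luminescence from relief of DAX-1 repression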
hgDAF12 agonist = activates the H. glycines DAF-12 receptor ligand-binding domain; HEK293 GAL4-hgDAF12 UAS-luciferase reporter, agonist luminescence; normalized to butyrate control; activation, % at 6.8 µM; actives 1.8% (n = 370,000);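 active = activation above a cutoff set at the mean of all screened compounds plus 3 SD, cut at about 10% in these data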
DAX1 inh-2 = inhibits human nuclear receptor DAX1. P51843. HEK293 Gal4-DAX1 luciferase reporter, luminescence. inhibition, % at 6.75 µM. actives 0.99% (n = 340,000);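 active = inhibition above the mean over all tested compounds plus 3 SD, cut at about 4.2% in these data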;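 also: inhibition shows as a rise in luminescence from relieved DAX1 repression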
Target sequence (P51843 207-470 limits assumed): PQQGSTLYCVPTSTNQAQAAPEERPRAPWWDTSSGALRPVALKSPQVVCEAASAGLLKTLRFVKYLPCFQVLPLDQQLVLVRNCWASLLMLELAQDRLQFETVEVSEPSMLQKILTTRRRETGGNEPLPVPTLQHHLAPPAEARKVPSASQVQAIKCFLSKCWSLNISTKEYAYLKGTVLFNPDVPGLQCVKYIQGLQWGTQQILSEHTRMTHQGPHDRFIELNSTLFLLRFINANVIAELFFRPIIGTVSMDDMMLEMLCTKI
ssDAF-12 act = activates DAF-12 receptor from parasite S. stercoralis; AID 652126; actives 1% (n = 370,000); activation, % at 6.8 µM; HEK293 ssDAF-12/GRIP1 lit1-tk-luc reporter, luminescence; % of 3 µM dafachronic acid response;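 active = activation above the mean over all tested compounds plus 3 SD, cut at about 0.9% in these data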
hcDAF-12 act = H. contortus DAF-12 activation, primary screen. activation, % at 6.8 µM. HEK293 hcDAF-12 lit1-tk-luc reporter, luminescence; 0% DMSO, 100% Δ7-dafachronic acid. actives 1.4% (n = 370,000);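 active = activation above the mean of all tested compounds plus 3 SD, cut at about 5.5% in these data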
DAX1 conf = NR0B1 (human) inhibition, confirmation; shares compounds with DAX1 inh-1; actives 87% (n = 2,400); inhibition, % at 6.8 µM; HEK293T StAR-promoter luciferase reporter, SF-1/DAX-1 repression;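 active = inhibition above the average of every tested compound plus 3 SD, cut at about 3.8% in these data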;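 also: active compounds raise luminescence by relieving repression of the StAR reporter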
SF1 mutant ctr = nonselective inhibitor or artifact in SF-1 mutant DAX1 counter-screen; shares compounds with DAX1 inh-1; HEK293 StAR-luciferase, SF-1 AF2 mutant, luminescence; inhibition, % at 6.8 µM; actives 78% (n = 2,400); AID 652136;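 active = inhibition above the mean of all tested compounds plus 3 SD, cut at about 3% in these data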
Of the large screens only hits and unclear results are named; the others gave an inactive call (follow-up assays come after a bar, where shown).

CCn1c(SCC(=O)NN=Cc2ccc(C(=O)O)cc2)nc2ccccc21	none (no result: DAX1 inh-2)
COc1ccccc1Cc1c(-c2ccc(Cl)cc2)nc2ccc(Br)cn12	DAX1 inh-1 5.5 (no result: DAX1 inh-2) | DAX1 conf 6.3 | SF1 mutant ctr 4.3
O=C(NNC(=O)c1ccc2c(c1)OCO2)NC1CCCCC1	none
Cn1cccc1C(=O)N1CCN(S(=O)(=O)c2cccc3ccccc23)CC1	none (no result: DAX1 inh-2)
CC1CCCN(c2ccc3nc4ccccc4c(=O)n3n2)C1 (stereo unspecified)	DAX1 inh-1 4.7, hgDAF12 agonist 11 | DAX1 conf 7.8 | SF1 mutant ctr 3.5
O=C(/C=C/c1ccco1)Nc1ccc2c(c1)OCO2	DAX1 inh-1 6.1, hgDAF12 agonist 12 | DAX1 conf 11 | SF1 mutant ctr 6.0
Cc1cc(C)c(S(=O)(=O)Nc2nnc(C)s2)c(C)c1	none
O=C(CN1CCN(C(=O)c2ccco2)CC1)Nc1cc(S(=O)(=O)N2CCCC2)ccc1Cl	none
COC(=O)C(C)Nc1cccc(Br)c1 (stereo unspecified)	none
CC(=O)Nc1ccc(C(C#N)=Cc2ccc(N(C)CCC#N)cc2)cc1	none
N/C(=N\OC(=O)c1ccoc1)c1ccc(Br)cc1	DAX1 inh-1 9.5 | DAX1 conf 11 | SF1 mutant ctr 6.9
COc1ccccc1C(=O)NNC(=O)c1cccc(C)c1	ssDAF-12 act 1.1
CSc1ccccc1OCc1cc(C(=O)N2CCCC(C)C2)no1 (stereo unspecified)	DAX1 inh-1 6.5, hgDAF12 agonist 12 | DAX1 conf 8.3 | SF1 mutant ctr 4.0
COc1cccc(NC(=O)C(=O)N/N=C(\C)CC(=O)Nc2ccc(NC(C)=O)cc2)c1	DAX1 inh-1 5.8, hgDAF12 agonist 13 | DAX1 conf 5.9 | SF1 mutant ctr 5.8
CCOC(=O)c1sc(NC(=O)c2ccc3nc[nH]c3c2)nc1C	none
Cc1ccc(SCC(=O)N2CCN(c3ccccn3)CC2)cc1	none
COc1ccccc1OCC(=O)NNC(=O)Nc1ccccc1	none
Cc1ccc(CSc2nc3c(c(N(C)C)n2)CCCC3)cc1	none
Cc1cc(NS(=O)(=O)c2ccc(NC(=O)CSc3nnc(-c4cnccn4)n3-c3ccccc3)cc2)nc(C)n1	none (no result: DAX1 inh-2)
Cc1ccc(CNC(=O)Nc2ccc(Cl)cc2)cc1	DAX1 inh-1 5.2 | DAX1 conf inactive | SF1 mutant ctr inactive
CC(=O)c1cccc(NC(=O)N2CCC(NC(=O)C34CC5CC(CC(C5)C3)C4)CC2)c1	none
COc1ccc(C(CC(=O)Nc2nccs2)C(C)C)cc1 (stereo unspecified)	none
COc1ccccc1Cc1c(-c2ccc(C)cc2)nc2ccc(Br)cn12	DAX1 inh-1 7.4, hgDAF12 agonist 23, hcDAF-12 act 6.3 (no result: DAX1 inh-2) | DAX1 conf 8.2 | SF1 mutant ctr 5.6
O=C(Nc1ccc(Cl)cn1)c1ccc2nccnc2c1	DAX1 inh-1 6.4, ssDAF-12 act 1.6 | DAX1 conf 4.5 | SF1 mutant ctr inactive
CC(C)NC(=O)N[C@H]1C[C@@H]2O[C@H](CO)CC[C@@H]2O[C@@H]1CCc1ccc(-c2ccccc2F)cc1	none (no result: DAX1 inh-2)
Nc1c(C(=O)Nc2ccc3c(c2)OCCO3)nnn1Cc1cccc(F)c1	DAX1 inh-1 7.7 | DAX1 conf 9.4 | SF1 mutant ctr 5.3
Cc1ccc(OCC(=O)Nc2ccc(Cl)cc2)c([N+](=O)[O-])n1	DAX1 inh-1 6.2, hgDAF12 agonist 11 | DAX1 conf 10 | SF1 mutant ctr 7.5
CC1CCN(C(=O)c2[nH]cnc2C(=O)NC2CCN(C(=O)OC(C)(C)C)CC2)CC1	none
COC(=O)c1ccc2nc(-c3ccccc3)c(Cc3ccccc3OC)n2c1	DAX1 inh-1 4.8 (no result: DAX1 inh-2) | DAX1 conf inactive | SF1 mutant ctr inactive
Cc1csc(NC(=O)CSc2nc3sc(C)c(C)c3c(=O)[nH]2)n1	none
O=C(Nc1nccs1)c1ccc(-c2ccccc2[N+](=O)[O-])o1	DAX1 inh-1 5.2 | DAX1 conf 7.2 | SF1 mutant ctr 6.3
OC(c1ccccc1)(c1ccccc1)C1CCN(CCCOc2ccncc2)CC1	none (no result: DAX1 inh-2)
O=C(NNC(=S)Nc1ccccc1)c1cccnc1	DAX1 inh-1 5.1 | DAX1 conf 3.6 | SF1 mutant ctr 5.6
CC(=O)c1sc(NC(=O)c2ccc(Br)o2)nc1C	DAX1 inh-1 4.6, ssDAF-12 act 2.1 | DAX1 conf 4.1 | SF1 mutant ctr 5.4
O=C(NNC(=S)Nc1ccc(Cl)cc1)c1ccccc1	DAX1 inh-1 4.5 | DAX1 conf 7.1 | SF1 mutant ctr 4.2
COc1cc(C(=O)NCCC(=O)NC(C)C)cc(OC)c1OC	DAX1 inh-1 5.3 | DAX1 conf inactive | SF1 mutant ctr inactive
CCn1cc(Cl)c(C(=O)Nc2ccc3c(c2)OCCO3)n1	DAX1 inh-1 6.1, hgDAF12 agonist 13 | DAX1 conf 9.7 | SF1 mutant ctr 5.5
O=C(CSc1ccc(Cl)cc1)N/N=C/c1ccc([N+](=O)[O-])o1	none
O=C(NCc1ccc(Cl)cc1)C1CCCN(c2ncccn2)C1 (stereo unspecified)	none (no result: DAX1 inh-2)
COC(=O)c1ccc(NC(=S)Nc2ccccn2)cc1	hgDAF12 agonist 11.8
O=C(/C=C/c1ccc2c(c1)OCO2)Nc1cccnc1	DAX1 inh-1 11, hgDAF12 agonist 11 | DAX1 conf 14 | SF1 mutant ctr 4.5
CCOC(=O)c1c(NC(=O)C2C3CCC(O3)C2C(=O)O)sc(C)c1-c1ccc(C)cc1 (stereo unspecified)	none
N/C(=N/OC(=O)c1cccc([N+](=O)[O-])c1)c1cccc([N+](=O)[O-])c1	none
COc1ccc(Cc2c(-c3ccc(F)cc3)nc3c(C)cc(Br)cn23)c(C)c1	none (no result: DAX1 inh-2)
O=C(CNC(=O)c1ccc2c(c1)OCO2)Nc1ncccc1O	DAX1 inh-1 5.3 | DAX1 conf 6.1 | SF1 mutant ctr 3.7
COCCn1c(/C=C/c2ccccc2)nc2ccccc21	DAX1 inh-1 9.8, hgDAF12 agonist 11.3 | DAX1 conf 9.7 | SF1 mutant ctr 3.5
Nc1c(C(=O)Nc2ccc3c(c2)OCCO3)nnn1Cc1ccc(Cl)cc1	DAX1 inh-1 8.7, hgDAF12 agonist 12 | DAX1 conf 7.7 | SF1 mutant ctr 5.2
CS(=O)(=O)c1cccc(C(=O)Nc2ccc(-c3nc4ccccc4[nH]3)cc2)c1	DAX1 inh-1 7.2 | DAX1 conf 6.7 | SF1 mutant ctr inactive
Cc1ccc(-c2onc3ccc(C(=O)/C=C/N(C)C)cc23)cc1	none

Source: PubChem BioAssay
